Hits are enriched below; roughly 8.7% of the tested compounds scored in any of these assays.
Pf growth 96h: P. falciparum growth inhibition at 96 hours. Potency, µM (doses to about 28.7 µM), actives largely listed as inhibitors. P. falciparum luciferase reporter growth, 96 h. hit rate 6.9% among 320,000. AID 504834
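Two-generation exposure (96 h) targets delayed-death phenotype. Reporter parasites carrying integrated firefly luciferase, in red cells at 2% hematocrit and 0.05% parasitemia final, kept at 37 C, 5% CO2; luminescence loss indicates inhibition.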
VACV mCherry inh: inhibitors of vaccinia virus infection (mCherry reporter signal). Vaccinia virus mCherry reporter infection, fluorescence. Potency, µM (doses to about 36.5 µM), usual class: inhibitors. hit rate 0.63% among 310,000; calls by dose curve; tested in A549 cells; note: nearly all actives have a fitted effect of over 35% in size
VACV Venus inh: vaccinia inhibition (Venus reporter). Vaccinia virus Venus reporter expression, fluorescence. Potency, µM (doses to about 36.5 µM), actives largely listed as inhibitors. hit rate 0.46% among 330,000. AID 720580; calls by dose curve; tested in A549 cells; note: nearly all actives have a fitted effect of over 30% in size
AMA1 RON2 block: inhibitors of Plasmodium falciparum AMA1-RON2 interaction; AlphaScreen AMA1-biotinylated RON2 peptide binding; Potency, µM (series often up to 58.2 µM), most hits filed as inhibitors; hit rate 0.2% among 360,000; note: nearly all actives have a fitted effect of over 45% in size
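AMA1 (3D7) with his tag at 25 nM final met compounds first, then biotinylated RON2 peptide at 25 nM; detection used donor plus acceptor beads, 10 µg/mL apiece, read by AlphaScreen after 30 min at room temperature.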
Pf growth 48h: inhibits P. falciparum growth in the first generation, 48 h. P. falciparum luciferase growth in erythrocytes, 48 h. Potency, µM (highest dose often 28.7 µM), most hits filed as inhibitors. hit rate 5.9% among 310,000
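First compound was added to culture medium, then infected red cells at 0.1% parasitemia and 2% hematocrit (final). After incubation at 37 C under 5% CO2, luciferase detection reagent was dispensed and light output recorded.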
Hits are given with their value; i = inactive; ? = inconclusive; nt = not tested or not shown; ! = repeats disagree; [ ] = dose if it differs, or a comment. Unless noted, calls come from the whole dose curve; as a rule, active = well fitted curve in the direction sought with a large enough effect; inconclusive = small, poorly fitted or top-dose-only effect, or another doubt; inactive = no such curve, though single readings can be large; an effect the other way counts as inactive or inconclusive.

SMILES | Pf growth 96h | VACV mCherry inh | VACV Venus inh | AMA1 RON2 block | Pf growth 48h
COc1cccc(C2C(C(=O)Nc3ccc(C)cc3C)=C(C)Nc3ncnn32)c1OC (stereo not given) | i | nt | nt | i | 11.7µM
CC1=C(C(=O)Nc2ccc([N+](=O)[O-])cc2)C(c2cccc(C(F)(F)F)c2)NC(=S)N1c1ccccc1 (stereo not given) | nt | nt | nt | i | 13µM
Cc1nnsc1C(=O)Oc1ccc(Cl)cc1 | nt | i | i | nt | nt
CC1=NNC(=O)/C1=C\c1cn(-c2ccccc2)nc1-c1ccc(Cl)cc1 | ? | 10µM | 8.9µM | i | ?
O=[N+]([O-])c1cc(CSC2=NCCN2)ccc1O | i | i | i | i | i
O=C(C[n+]1cccc2cc(Cl)ccc21)c1ccc2c(c1)CCCC2 | nt | i | i | nt | nt
Cc1ccc(S(=O)(=O)Nc2cccc(-c3ccc(N4CCCCCC4)nn3)c2)cc1C | 13µM | nt | nt | i | i
CCN(CC)S(=O)(=O)c1cccc(N=Nc2sc(N)nc2C)c1 | 11.7µM | nt | nt | i | i[0.00184 µM]
CCOc1ccc(/C=C/C(=O)Oc2ccccc2)cc1 | ? | i | i | i | ?
CCCCN(C)CCCNC(=O)C1(O)c2ccccc2NC(=O)N1c1ccc(Cl)cc1 (stereo not given) | 4.15µM | nt | nt | i | i[0.00184 µM]
COc1ccc(N(Cc2nnc3n2CCCCC3)C(=O)Nc2cccc(C)c2)cc1Cl | nt | i | i | nt | nt
COc1cc2c(C#N)c(N3CCN(C)CC3)nc(N)c2c(N)n1 | nt | nt | nt | nt | i
Cc1ccc(Nc2ncnc3c2nnn3Cc2ccccc2)cc1 | i | i | i | i | i
COc1ccc(NC(=S)N(CCCN2CCCCC2)Cc2cccs2)cc1 | 12µM | i | i | i | ?
COc1ccc(CCNC(=O)c2nnn(-c3cc(C)cc(C)c3)c2N)cc1OC | 3.7µM | nt | nt | i | ?
O=C(CCCN1C(=O)C(c2ccccc2)Oc2cccnc21)Nc1cccc(F)c1 (stereo not given) | ? | nt | nt | i | 10.4µM
COC(=O)c1[nH]c2ccccc2c1NC(=O)C(C)N1CCN(C(=O)c2ccco2)CC1 (stereo not given) | 10µM | i | i | i | ?
CCOC(=O)Cn1c(=O)oc2cc(S(=O)(=O)N3CCc4ccccc43)ccc21 | 13µM | i | i | i | nt
CCn1c(C)nc2cc(C(=O)N=Nc3c(O)[nH]c4c(C)cc(C)cc34)ccc21 | 6.57µM | nt | nt | nt | 9.28µM
CC(=O)Nc1ccc(NC2CCCCC2NS(=O)(=O)c2ccccc2)cc1 (stereo not given) | 8.3µM | nt | nt | i | i
CCOc1ncccc1C(=O)Nc1cccc(S(=O)(=O)N2CCCCC2)c1 | 7.4µM | nt | nt | i | ?
Cc1ccc(C)c(NC(=S)NC(NC(=O)OCc2ccccc2)C(Cl)(Cl)Cl)c1 (stereo not given) | 9.28µM | ? | i | i | ?
COc1ccc2c(c1)c1nc3ccccc3nc1n2Cc1ccc(OC(C)C)c(OC)c1 | ? | i | i | i | 11.7µM
O=C(/C=C/c1cc([N+](=O)[O-])ccc1OC(F)F)Nc1cccc(OC(F)F)c1 | 8.3µM | i | i | i | ?
O=C(CCCCCn1c(=O)[nH]c2ccccc2c1=O)NCc1cccc(Cl)c1 | nt | i | i | nt | nt
SMILES | Pf growth 96h | VACV mCherry inh | VACV Venus inh | AMA1 RON2 block | Pf growth 48h
O=C(NCc1ccc2c(c1)OCO2)c1ccc(-n2cnnn2)cc1 | 1.65µM | i | i | i | i
Cc1ccc(NC(=O)c2cccc(S(=O)(=O)N(C)C3CCCCC3)c2)nc1 | 9.3µM | i | i | i | 5.2µM
Nc1ccc(Oc2ccccc2-c2ccccc2)cc1 | nt | i | i | 22µM | nt
O=C(NC1(O)C(=O)c2ccccc2C1=O)c1c(Cl)cccc1Cl | i | i[7.34 µM] | i[7.34 µM] | i | 2.9µM
COc1ccccc1-n1c2nc3ccccc3nc2c2c(=O)n(-c3cc(C)cc(C)c3)cnc21 | ? | i | i | i | 13.1µM
CCOC(=O)C1(Cc2ccccc2C(F)(F)F)CCN(C2CCN(C(C)=O)CC2)CC1 | ? | i | i | i | 9.3µM
O=C(Nc1cccc2ccccc12)N1CCCN(c2c(Cl)cncc2Cl)CC1 | 5.9µM | ? | i | i | ?
Cc1ccc(CN2C3=NCCCN3c3ccccc32)cc1 | ? | i | i | i | 11.7µM
COc1ccc(NC(=O)c2cc(-c3ccccc3O)n[nH]2)cc1Cl | 2.08µM | i | i | i | 2.62µM
CCCOc1ccc(/C=C2\SC(N)=NC2=O)cc1OC | i | nt | nt | i | i
COc1ccccc1NS(=O)(=O)c1cc(N)ccc1N1CCCCC1 | i | nt | nt | i | 15µM
Cc1cc(=O)n2[nH]c(-c3ccsc3-n3c(C)ccc3C)cc2n1 | 6.57µM | i | i | i | i
Cc1ccc(NC(=O)Cn2c(=O)ccc3cc(S(=O)(=O)N4CCC(C)CC4)ccc32)cc1Cl | nt | i | i | nt | nt
CC1(C)S[C@@H]2[C@H](N3C(=O)C(c4ccccc4)NC3(C)C)C(=O)N2[C@H]1C(=O)O (stereo not given in full) | nt | i | i | nt | nt
COc1cccc(-n2nc(C(=O)Nc3ccc4c(c3)OCO4)c3ccccc3c2=O)c1 | ? | nt | i | i | ?
Cc1ccc(S(=O)(=O)c2cnc(-c3ccccc3)nc2N2CCN(C)CC2)cc1 | 10.4µM | nt | nt | i | ?
O=C(Nc1ccc(Cl)cc1Cl)[C@@H]1CC=C[C@@H]2CCN(C3CC3)C(=O)[C@@H]21 | nt | i | i | nt | nt
Cc1ccc(C)c(Cn2c(=O)n(Cc3ccccc3)c(=O)c3c(C)c(C)sc32)c1 | nt | i | i | nt | nt
Cc1ccc(N(C)S(=O)(=O)c2nnc(NC(=O)CC(C)C)s2)cc1 | nt | i | i | nt | nt
CC1CCCC(C)N1C(=O)c1ccc2c(c1)S(=O)(=O)c1ccccc1C2=O (stereo not given) | ? | i | i | i | ?
O=C(CSc1nc2ccccc2c(=O)n1CCC(=O)NC1CCCCC1)Nc1ccccc1Cl | nt | i | i | nt | nt
Cc1nc2cc(-c3ccsc3-n3c(C)ccc3C)[nH]n2c(=O)c1Cl | 14.7µM | i | i | i | nt
CC1=Nc2ccc(C)c3nc(C)cc(c23)N1c1ccc(C)cc1 | nt | ? | i | i | nt
CC1CCCCN1Cc1c(O)ccc2c(=O)c(-c3ccc(Cl)cc3)coc12 (stereo not given) | i | i | i | i | 10.4µM
CCN(CC)CCNC(=O)c1cc2c(=O)n(C)c3ccccc3c2n1C | i | nt | nt | i | nt
O=c1[nH]c2cc([N+](=O)[O-])ccc2c2ccccc12 | nt | i | i | i | nt
CCOC(=O)/C(C#N)=C1/C=C(C)NC(c2ccccc2O)=N1 | i | ? | 10µM | i | ?
COc1ccccc1/C=C/c1cnccn1 | nt | i | i | nt | nt
NC(=O)C1CCN(c2nc(-c3ccc(Cl)cc3)cs2)CC1 | i | nt | nt | nt | ?
